dFosB activator: activators of mouse delta FosB homodimer. P13346. purified delta FosB, TAMRA-CDK5 oligo fluorescence polarization; percent of positive-control signal above neutral wells. activation, % at 25 µM. actives 0.99% (n = 340,000);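 active = mean activation above about 17%, with every replicate also reaching it, limit read from the data, passing the limit was not always enough; inconclusive = only one of the two conditions met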
Rtt109 Vps75: inhibitors of Candida albicans Rtt109/Vps75 histone acetyltransferase. purified Rtt109/Vps75, ThioGlo CoA-SH fluorescence, 4 h. Q5AAJ8. actives 0.16% (n = 330,000). inhibition, % at 34.9 µM;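 active = inhibition of at least 50% in every replicate; inconclusive = best replicate reaches 50% inhibition but some replicates fall short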
SMARCA2 activ: increases SMARCA2 function in MMTV reporter cells | MG213 cells, MMTV-luciferase reporter, dexamethasone, overnight | activation, % at 9.1 µM | actives 1% (n = 370,000) | AID 652017; in the data active = activation above about 7.8%;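 also: 0% = vehicle wells and 100% = reference activator wells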
esBAF inh: inhibitors of esBAF chromatin remodeling in mouse ES cells; reporter increase, % at 12.5 µM; Bmi1-luciferase knock-in reporter, 24 h; 100% = twice the neutral-well signal; actives 2% (n = 350,000); AID 602393; in the data active = activation above about 40%; inconclusive = no clear call, values can overlap the other calls;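 also: 0% = median of the plate's neutral control wells and 100% = double that signal; a rise in the Bmi1 reporter signal indicates esBAF inhibition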
Dyrk1A ADPGlo: inhibitors of rat Dyrk1A kinase | Q63470 | ADP-Glo luminescence, NFATc1 peptide | inhibition, % at 12.5 µM | actives 0.43% (n = 310,000) | AID 504441; in the data active = inhibition above about 50%;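 also: plate controls were vehicle with enzyme for no effect and no enzyme for full effect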
CDK5 p35 inh: inhibitors of human CDK5/p35 kinase; actives 0.01% (n = 330,000); Recombinant CDK5/p35, ADP-Glo luminescence, 60 min; Q00535+Q15078; inhibition, % at 10 µM;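 active = highest replicate inhibition of at least 50% and at least 75% of replicates reaching 50%; inconclusive = only one of the two criteria met; inactive = both criteria failed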;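 also: plate controls were DMSO neutral control for no effect and GW8510 at 10 µM for full effect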
Target sequence (Q00535 whole entry, looked up): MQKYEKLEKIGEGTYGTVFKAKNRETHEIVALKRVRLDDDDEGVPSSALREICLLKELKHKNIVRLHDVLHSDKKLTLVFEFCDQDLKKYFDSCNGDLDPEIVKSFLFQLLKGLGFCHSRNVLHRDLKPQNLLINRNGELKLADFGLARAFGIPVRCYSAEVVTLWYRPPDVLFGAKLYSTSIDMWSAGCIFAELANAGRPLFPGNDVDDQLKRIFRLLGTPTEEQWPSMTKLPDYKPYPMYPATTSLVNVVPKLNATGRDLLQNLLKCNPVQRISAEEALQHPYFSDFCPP
Target sequence (Q15078 whole entry, looked up): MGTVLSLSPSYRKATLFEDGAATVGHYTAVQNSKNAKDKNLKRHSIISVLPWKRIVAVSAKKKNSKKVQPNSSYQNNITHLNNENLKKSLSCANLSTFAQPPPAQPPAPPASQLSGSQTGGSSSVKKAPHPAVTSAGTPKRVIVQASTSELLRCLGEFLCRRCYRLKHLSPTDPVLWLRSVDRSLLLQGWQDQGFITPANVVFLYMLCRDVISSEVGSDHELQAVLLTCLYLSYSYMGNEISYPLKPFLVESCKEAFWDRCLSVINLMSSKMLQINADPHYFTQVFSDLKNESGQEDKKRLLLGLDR
* hit, by the source's call; ? = inconclusive; · = no result shown. Shown are actives, neighbours in structure and some others; about 3.2% of the full set was active somewhere.

SMILES	dFosB activator	Rtt109 Vps75	SMARCA2 activ	esBAF inh	Dyrk1A ADPGlo	CDK5 p35 inh
CCOC(=O)c1c(NC(=O)C2CCCO2)sc(C(N)=O)c1C (stereo unspecified)	-3	-2	6	-2	-2	0
COC(=O)c1ccc(NC(=O)c2cc3sccc3n2C)cc1	-7	4	6	55*	1	-1
C[C@H](O)C#Cc1ccc([C@@H]2[C@H](CO)N3CCCCN(C(=O)c4cccc(F)c4)C[C@@H]23)cc1	·	·	·	-3	·	·
c1ccc(Nc2nc(NCC3CCCO3)c3ccccc3n2)cc1 (stereo unspecified)	-9	9	-1	-32	16	0
CCCC#Cc1ccc2c(c1)O[C@@H](CN(C)Cc1cccnc1)[C@@H](C)CN([C@@H](C)CO)S2(=O)=O	·	·	·	-7	·	·
CC1(C)Cc2c(sc3nc(-c4cc5ccccc5o4)n(N)c(=O)c23)CO1	-33	-9	5	48*	6	1
Cc1noc(C)c1NC(=O)Nc1ccc2c(c1)C(=O)N([C@H](C)CO)C[C@@H](C)[C@@H](CN(C)S(=O)(=O)c1ccccc1)OCCCC[C@H](C)O2	·	·	·	1	·	·
Nc1ccc(-c2nc3ncccc3o2)c(O)c1	-3	-6	7	57*	-1	1
COc1ccc(NC(=O)c2ccc(NC(=O)c3cccs3)cc2)cc1	-2	10	-1	·	-4	0
O=C(N[C@@H]1CC[C@H](CCNC(=O)C2CC2)O[C@@H]1CO)c1ccccn1	·	·	·	-3	·	·
O=C(Nc1cccc(-c2ccc(N3CCOCC3)nn2)c1)c1ccc([N+](=O)[O-])cc1	-2	0	3	52*	-3	-1
CCCC(=O)Nc1ccc2c(c1)C(=O)N(C)[C@H]1CC[C@@H](CC(=O)NCCc3ccccc3)O[C@H]1CO2	·	·	·	3	·	·
O=C(C[C@@H]1CC[C@@H](NC(=O)CCN2CCCCC2)[C@@H](CO)O1)NCc1ccc(Cl)c(Cl)c1	·	·	·	-4	·	·
Nc1nc(-c2ccc(-c3ccccc3)cc2)cs1	-9	-8	3	59*	1	3
Cc1ccccc1N1C(S)=C(C#N)C(=O)NC1c1ccco1 (stereo unspecified)	-4	-1	0	4	4	-1
NC(=O)c1ccsc1NC(=O)COc1ccccc1	-13	-3	·	65*	-2	2
CCC(=O)N(C)C[C@H]1Oc2cc(Br)ccc2S(=O)(=O)N([C@@H](C)CO)C[C@@H]1C	·	·	·	-1	·	·
COc1cc2nc(N3CCN(c4cc(C)ccc4C)CC3)nc(N)c2cc1OC	79*	-1	-8	-21	3	-1
Oc1ccc(-c2nnc(SCc3ccccc3)o2)cc1	-4	-4	4	49*	45	3
COc1cccc2cc(-c3ccnc(N)n3)oc12	-18	1	4	45*	13	-2
COc1ccc(OCc2cc(C(=O)NCC(C)Oc3cccnc3)no2)c(Cl)c1 (stereo unspecified)	-3	-1	0	70*	6	-3
CCCc1ccc(-c2csc(NC(=O)C3=COCCO3)n2)cc1	-12	2	-3	65*	-2	-1
CCCC(=O)Nc1ccc2c(c1)Cc1ccccc1-2	5	2	2	58*	-3	2
COc1cc(NC(=S)NCc2cccnc2)c(OC)cc1Cl	-2	56*	1	·	-6	1
CCOC(=O)Nc1ccc2c(c1)Cc1cc([N+](=O)[O-])ccc1-2	5	1	1	75*	-2	2
SMILES	dFosB activator	Rtt109 Vps75	SMARCA2 activ	esBAF inh	Dyrk1A ADPGlo	CDK5 p35 inh
O=C(CSc1nnc(NC(=O)c2ccco2)s1)Nc1ccc2c(c1)OCCO2	66*	-7	-4	3	·	-2
Brc1ccccc1-c1nnc(COc2cccc3cccnc23)o1	-5	0	3	·	-2	1
CCOC(=O)C(=Cc1ccc(-c2ccsc2C(=O)OC)o1)C(=O)OCC	-12	15	6	8	-2	-1
C[C@H]1CN([C@@H](C)CO)C(=O)c2cccc(NS(C)(=O)=O)c2O[C@H]1CN(C)Cc1ccc(Cl)c(Cl)c1	·	·	·	1	·	·
CSc1nnc(NC(=O)C2CCCCC2)s1	-4	-10	-4	45*	2	-2
CC(C)NC(=O)Nc1ccc2c(c1)CC(=O)N([C@H](C)CO)C[C@H](C)[C@H](CN(C)C(=O)Nc1ccccc1)O2	·	·	·	-4	·	·
Cc1ncc([N+](=O)[O-])n1CCOC(=O)c1ccccc1	1	-7	-2	·	0	-1
CC(C)NC(=O)N[C@H]1CC[C@@H](CCNC(=O)C2CCOCC2)O[C@@H]1CO	·	·	·	2	·	·
CCc1ccc2oc(C(=O)Nc3nonc3C)c(C)c2c1	3	1	1	78*	-1	-1
CN(C)CC(=O)N1[C@@H]2Cn3c(cccc3=O)[C@H]1[C@@H](C(=O)NCc1ccccc1)[C@@H]2CO	·	·	·	2	·	·
CC(C)(C)Cc1nnc(NC(=O)CSc2ccccc2)s1	-3	-6	-1	72*	0	1
Cc1ccc(C(=O)NNC(=O)c2ccc3ccccc3c2)cc1	-6	-5	2	67*	·	1
Nc1nc(-c2ccc(Cl)cc2)nnc1-c1ccc(Br)cc1	-5	2	4	52*	10	0
CCSc1nnc(NC(=O)C2CCCCC2)s1	-6	-1	4	44*	-5	0
O=C(C[C@H]1CC[C@@H]2[C@H](COC[C@H](O)CN2C(=O)c2ccccc2)O1)Nc1nccs1	·	·	·	5	·	·
CN(C)c1ccc2nc3c(=O)[nH]c(=O)nc-3n(CC(O)C(O)C(O)CO)c2c1 (stereo unspecified)	117*	-1	-2	-11	2	5
COc1ccc(/C=N/Nc2nc(N3CCCCC3)nc(N3CCCCC3)n2)cc1[N+](=O)[O-]	4	-1	-2	-3	0	-6
CCOC(=O)c1ccc(N=C2C(=S)N(c3ccc(C(=O)OCC)cc3)C(=N)N2/N=C/c2ccccc2)cc1	-5	64*	0	37	-7	-1
COc1cc(/C=C2\SC(=S)N(CC(=O)Nc3ccc(O)cc3)C2=O)cc(OC)c1OC	18*	0	-1	0	-5	-1
COc1ccc(CN(C)C[C@H]2Oc3ccc(NC(=O)Nc4ccc(C(F)(F)F)cc4)cc3C(=O)N([C@H](C)CO)C[C@H]2C)cc1	·	·	·	-6	·	·
COc1ccc(OCc2cc(C(=O)NCC3CCCCO3)no2)c(Cl)c1 (stereo unspecified)	-13	-1	0	37	·	·
CC1(C)OC(=O)N(c2ccccc2)C12C=Cc1cc(Br)ccc1O2 (stereo unspecified)	-5	53*	0	8	1	-2

High-throughput results as filed in PubChem.
